From PubChem BioAssay AID651674 (The Scripps Research Institute Molecular Screening Center, 2012)
Hit rate of the full screen: of about 2,200 compounds, about 1,700 (77%) were called active.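 The calls were made as follows: active = mean inhibition across replicate wells exceeding the computed hit threshold (cut at about 13% in these data); inactive = the rest.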 So high a share suggests a set chosen from earlier hits. A selection follows.

Biological target: Hepatocyte nuclear factor 4-alpha (Homo sapiens) (UniProt P41235)
Sequence (P41235 whole entry, looked up, the tested form may be a part): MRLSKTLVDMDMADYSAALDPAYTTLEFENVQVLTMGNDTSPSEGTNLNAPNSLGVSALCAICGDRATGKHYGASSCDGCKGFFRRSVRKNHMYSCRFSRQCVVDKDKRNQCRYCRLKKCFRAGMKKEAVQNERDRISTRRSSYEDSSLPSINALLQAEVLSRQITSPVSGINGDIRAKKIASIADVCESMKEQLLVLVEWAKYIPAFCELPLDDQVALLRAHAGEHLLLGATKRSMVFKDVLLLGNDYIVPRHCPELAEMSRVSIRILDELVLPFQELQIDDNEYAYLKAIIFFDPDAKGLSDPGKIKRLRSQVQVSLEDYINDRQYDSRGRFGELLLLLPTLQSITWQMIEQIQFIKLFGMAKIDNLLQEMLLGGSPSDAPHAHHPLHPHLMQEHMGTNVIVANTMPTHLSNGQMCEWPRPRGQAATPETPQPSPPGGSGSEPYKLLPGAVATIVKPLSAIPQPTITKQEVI
Assay: blockers of HNF4 self-association – biochemical, split-luciferase complementation, luminescence, counter-screen for ABHD5-PLIN5 interaction inhibitor project (AID 651674);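 also: light from luciferase halves that rejoin when HNF4 fusion proteins dimerize; 0% = DMSO only wells and the 100% control is not given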
Conditions: HNF4 dimerization, at 4 µM, stronger effect = higher value

SMILES	inhibition
Cc1cccc(N2C(=O)NC(=O)/C(=C\c3cnn(-c4ccccc4)c3)C2=O)c1	68.7% (active)
COc1ccc(CN2C(=O)NC(=O)/C(=C\c3ccc(OC)c(OC)c3OC)C2=O)cc1	31.3% (active)
CCc1nnc(NS(=O)(=O)c2ccc(N=Cc3c(O)n(-c4ccccc4)c(=O)[nH]c3=O)cc2)s1	33.6% (active)
CN(C)CC1Oc2ccccc2OC1(O)c1ccccc1 (stereo not given)	104% (active)
CCOC(=O)[C@]12Cc3ccccc3[C@H]1N(C1CCCCC1)C(=O)c1cc(OC)ccc12	27.9% (active)
